In PubChem BioAssay AID624330 (Southern Research Specialized Biocontainment Screening …, 2012):
Several values for one entry are separate records, joined by “and”; a condition that tells them apart may be missing. Equal entries are not always repeated. Screen size: about 340,000 compounds; about 2,100 (0.62%) were called active.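 The calls were made as follows: active = first-screen hits whose inhibition reached a set limit at any dose in the follow-up dose series; inconclusive = inhibition above the set first-screen limit but never retested; inactive = the rest.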 Not all results are given here. Potency and affinity values are given separately.

molecular target: Rac GTPase-activating protein 1 (Homo sapiens) (UniProt Q9H0H5); assay: MgcRacGAP GTPase-activating activity inhibitors, confirmation, biochemical, ADP Hunter fluorescence, primary and confirmatory (AID 624330); details: MgcRacGAP-stimulated Rac1 GTP hydrolysis, at 30 µM, active compounds read high, GST-tagged Rac1 F28L mutant substrate;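 also: fluorescence reports GDP produced by GAP-driven GTP hydrolysis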
Sequence (Q9H0H5 whole entry, looked up): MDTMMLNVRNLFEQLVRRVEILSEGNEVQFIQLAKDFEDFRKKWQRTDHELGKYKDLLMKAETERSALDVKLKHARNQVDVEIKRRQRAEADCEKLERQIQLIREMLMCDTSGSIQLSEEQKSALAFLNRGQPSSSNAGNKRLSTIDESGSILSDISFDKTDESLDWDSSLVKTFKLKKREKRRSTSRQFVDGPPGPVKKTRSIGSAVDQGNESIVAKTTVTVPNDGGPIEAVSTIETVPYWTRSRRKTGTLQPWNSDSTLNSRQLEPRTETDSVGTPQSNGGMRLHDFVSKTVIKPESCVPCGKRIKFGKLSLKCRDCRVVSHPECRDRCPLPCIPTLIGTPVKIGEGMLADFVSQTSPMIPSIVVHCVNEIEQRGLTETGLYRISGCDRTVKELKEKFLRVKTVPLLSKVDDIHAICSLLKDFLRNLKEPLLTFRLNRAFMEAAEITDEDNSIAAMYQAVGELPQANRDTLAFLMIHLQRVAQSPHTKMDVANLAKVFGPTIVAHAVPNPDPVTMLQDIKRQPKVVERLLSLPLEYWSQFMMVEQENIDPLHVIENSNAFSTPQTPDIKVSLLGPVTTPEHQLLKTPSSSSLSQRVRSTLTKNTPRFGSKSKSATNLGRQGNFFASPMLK

inhibition, inactive:
O=C(CN1CCN(Cc2ccccc2)CC1)Nc1nc2ccccc2s1 14%
CCOC(=O)N1CCN(CC(=O)Nc2nc3ccccc3s2)CC1 -4.03%
COc1ccc2nc(NC(=O)CN3CCN(C)CC3)sc2c1 14.5%
CCCN1CCN(CC(=O)Nc2nc3ccccc3s2)CC1 12.4%
O=C(CN1CCN(c2ccccn2)CC1)Nc1nc2ccccc2s1 12.2%
CCOc1ccc2nc(NC(=O)CN3CCN(CC)CC3)sc2c1 5.24%
Cc1[nH]nc(N=CC2=C(O)CC(c3ccco3)CC2=O)c1-c1ccccc1 (centres undefined) -2.48% and -0.93%
CNC(=O)c1cc(C(=O)c2ccc(F)cc2Cl)c[nH]1 4.17%
CC1CCCCC1NC(=O)C1CC=CCC1C(=O)O (centres undefined) -1.3%
CCC1=C(OC(=O)N(CC)CC)N2C(=O)OC(=NCC(=O)OC)[C@]2(Cc2ccccc2)[C@H]2C1=CC[C@H]1C(=O)N(C)C(=O)[C@H]12 0.87%
CC1CCN(CC(=O)Nc2ccccc2C(=O)NC2CC2)CC1 3.3%
O=C(CN1CCN(S(=O)(=O)c2ccccc2)CC1)Nc1ccccc1C(=O)NC1CC1 4.29%
O=C(NC(=S)N1CCN(c2ccccc2)CC1)c1ccco1 5.3%
S=C(NCCc1ccccc1)N1CCN(C(=S)NCCc2ccccc2)CC1 1.96%
O=C(CN1CCN(c2ccc(F)cc2)CC1)Nc1ccccc1C(=O)NCCc1ccccc1 9.18%
O=C(CN1CCN(c2ccccc2)CC1)Nc1ccccc1C(=O)NCCc1ccccc1 15.8%
COc1ccc(N2CCN(C(=S)NCCc3ccccc3)CC2)cc1 5.11%
O=C(NC(=S)N1CCN(c2ccc([N+](=O)[O-])cc2)CC1)c1ccco1 13.1%
O=C1CN(C(=O)CNCc2ccc(Cl)cc2)c2ccccc2N1 31.7%
CCCC(C(=O)Nc1ccc(S(=O)(=O)N2CCOCC2)cc1)c1ccccc1 (centres undefined) 4.26%
Cc1nn(C)c(C)c1NC(=O)CN1CCC(O)(c2ccc3c(c2)OCO3)CC1 2.97%
COc1ccccc1NC(=O)c1ccc2c(c1)CCN2S(C)(=O)=O 6.1%
CC(C)NC(=S)N/N=C1\CCCc2ccccc21 3.57%
Nc1nc(NC(=O)c2ccc(F)cc2)ns1 7.21%
Nc1nc(N)c2cc(CNc3ccc(Cl)c(Cl)c3)ccc2n1 14.7%
Cc1nc2ccc(N)cc2c(=O)n1Cc1ccc(Cl)cc1 4.23%
Cc1c(C(C)C[C@H](C)O)oc(=O)c2c1Oc1c(C)c(C(C)C[C@H](C)O)oc(=O)c1C2 (some centres undefined) 7.75%
CCN(CC)c1ccc(C=NN2CCCCCC2)cc1 -1.67%
CN1CCN(/N=C/c2ccc(N(c3ccccc3)c3ccccc3)cc2)CC1 15.3%
C(=N\N1CCN(Cc2ccccc2)CC1)/c1ccccc1 8.38%
CN1CCN(/N=C/c2ccc(N(C)c3ccccc3)cc2)CC1 27.2%
CCN(CC)c1ccc(/C=N/N2CCN(c3ccccn3)CC2)cc1 13.5%
CCOc1ccc(/C=N/N2CCN(Cc3ccccc3)CC2)cc1 -1.17%
CCN(CC)c1ccc(/C=N\N2CCN(Cc3ccc(C)cc3)CC2)cc1 20.7%
CCOc1ccccc1/C=N/N1CCN(Cc2ccccc2)CC1 -6.47%
COc1cccc(-c2nn(C)c3sc(C(=O)NCc4ccc(C)cc4)cc23)c1 5.17%
CCOC(=O)c1[nH]c(C)c(C(=O)OCC(=O)NCc2ccc(OC)c(OC)c2)c1C 1.24%
Cn1ncc2c(NCc3ccccc3)nc(NCCCO)nc21 8.06%
CC(C)CC(NC(=O)OC(C)(C)C)c1cn([C@@H](Cc2cc3ccccc3[nH]2)C(=O)N2CCN(C(=O)OC(C)(C)C)CC2)nn1 (some centres undefined) 9.06%
COC(=O)c1c(C)[nH]c(C(=O)OC(C)C(=O)N2CCOCC2)c1C (centres undefined) 13.4%
O=C(COC(=O)CC12CC3CC(CC(C3)C1)C2)Nc1ncc(Cl)cc1Cl 3.82%
COc1ccc(C(=O)OCC(=O)N2CCN(C(=O)c3ccco3)CC2)cc1OC 0.19%
COc1ccc2c(c1)C(c1ccc(C)o1)=NNC(c1ccccc1)=N2 2.46%
CCC1=NN(C(=O)Cc2ccccc2)C(O)(c2ccncc2)C1 (centres undefined) 5.64%
CCN(Cc1ccccc1)c1ccc(/C=N/NC(=O)c2cccc(S(=O)(=O)N3CCOCC3)c2)cc1 9.77%
CCN(CC)c1ccc(/C=N/N2CCN(Cc3ccccc3)CC2)c(O)c1 25.7%
CCN(CC)c1ccc(/C=N/N2CCN(c3ccccc3OC)CC2)cc1 13%
CCN(CC)c1ccc(/C=N/N2CCN(Cc3ccc(C)cc3)CC2)c(O)c1 15.3%
Cc1c(N(CC(=O)O)S(=O)(=O)c2ccccc2)c(=O)n(-c2ccccc2)n1C 11.2%
O=C(c1ccc(NS(=O)(=O)c2cccc3cccnc23)cc1)N1CCCCC1 -16.1%
CCOc1ccc(NC(=O)CN(C)C(=O)c2ccc(C)c(S(=O)(=O)N3CCCCC3)c2)cc1OCC 6.08%
O=[N+]([O-])c1ccc2[nH]c(O)c(N=NC(=S)NCC3CCCO3)c2c1 (centres undefined) 9.66%
COc1cccc(NC(=O)C(=O)NCC2CCCN2S(=O)(=O)c2ccccc2)c1 (centres undefined) 3.83%
CCc1ccccc1-n1nnnc1-c1cnccc1C(F)(F)F 4.03%
O=S(=O)(Cc1c(F)cccc1Cl)c1ncn[nH]1 5.34%
CN(C)c1ccc(CNn2cnnc2SCC(=O)NC(C)(C)C)cc1 14.5%
Cc1[nH]n(-c2ccccc2)c(=O)c1-c1ccc(Cl)cc1 8.45%
Cc1[nH]n(-c2cccc(Cl)c2)c(=O)c1-c1ccccc1 30.6%
COc1ccc([N+](=O)[O-])cc1N(CC(=O)N1CCN(Cc2ccccc2)CC1)S(C)(=O)=O 6.86%
